GalR3 antag = human GalR3 antagonism | 360,000 compounds, 0.44% hits | O60755 | HEK293 GalR3-CNG cAMP membrane potential fluorescence; galR3 body fused to GalR1 C-terminus | inhibition, % at 3 µM;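 active = inhibition above the screen-wide average plus 3 SD, cut at about 13% in these data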;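 note: forskolin and galanin both at EC90 stimulate the cells; cAMP rise reported by CNG channel membrane potential dye signal; 0% = forskolin plus galanin with DMSO and 100% = forskolin alone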
HIV Env fusion = HIV envelope-mediated fusion inhibition; HeLa-JRFL Env/CEM21 cell fusion, luciferase; inhibition, % at 12.3 µM; 360,000 compounds, 1.1% hits; AID 651610;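 active = mean replicate inhibition score of at least 50 and every replicate individually at or above 50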;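 note: 0% = plate neutral controls and 100% = maraviroc near 300 nM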
NR2F2 inh = blocks human COUP-TFII nuclear receptor. P24468. HEK293T NGFI-A luciferase reporter, luminescence. inhibition, % at 8.6 µM. 370,000 compounds, 0.7% hits;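 active = inhibition above a per-plate cutoff, mean inhibition of test wells between control levels plus 3 SD, cut at about 38% in these data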;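 note: cells cotransfected with COUP-TFII expression vector driving the NGFI-A reporter; 0% = median of COUP-TF2 test wells and 100% = reporter-only cells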
Target sequence (P24468 whole entry, looked up): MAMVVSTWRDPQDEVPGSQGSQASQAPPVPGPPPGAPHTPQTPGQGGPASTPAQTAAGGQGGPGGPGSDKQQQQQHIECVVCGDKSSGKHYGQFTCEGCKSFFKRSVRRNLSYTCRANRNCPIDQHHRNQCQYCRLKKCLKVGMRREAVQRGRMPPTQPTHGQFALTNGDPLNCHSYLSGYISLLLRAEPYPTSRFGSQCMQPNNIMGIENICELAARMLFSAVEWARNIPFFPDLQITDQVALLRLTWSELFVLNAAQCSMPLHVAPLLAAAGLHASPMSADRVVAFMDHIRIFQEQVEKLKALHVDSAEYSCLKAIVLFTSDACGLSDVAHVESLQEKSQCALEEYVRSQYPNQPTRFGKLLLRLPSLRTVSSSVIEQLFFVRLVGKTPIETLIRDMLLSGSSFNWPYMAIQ
Gli-Sufu antag = Gli-Sufu pathway antagonism; 340,000 compounds, 0.74% hits; inhibition, % at 5 µM; Sufu-KO-LIGHT fibroblasts, Gli luciferase reporter luminescence;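 active = inhibition above about 55%, limit read from the data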;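 note: 0% = DMSO-treated cells and 100% = wells with medium but no cells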
aDG glyco act = increases alpha dystroglycan glycosylation. Pro5-aDG cells, alpha-DG glycosylation AlphaScreen (IIH6); 0% Pro5, 100% B10-LARGE cell signal. activation, % at 10 µM. 360,000 compounds, 0.22% hits. AID 624168;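 active = activation of at least 8% versus controls, or a plate z-score of at least 8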;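 note: Pro5 are CHO cells carrying HIG-tagged alpha-DG that lacks glycosylation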
VP16 Luc counter = counter-screen for COUP-TFII antagonists: inhibitors of VP16; HEK293 Gal4-VP16 luciferase reporter, luminescence; inhibition, % at 8.5 µM; shares compounds with NR2F2 inh; 2,500 compounds, 25% hits; in the data active = inhibition above about 13%
COUP-TFII conf = COUP-TFII (NR2F2) inhibition, confirmation assay; AID 687008; shares compounds with NR2F2 inh; HEK293 NGFI-A luciferase reporter, luminescence; inhibition, % at 8.5 µM; 2,500 compounds, 45% hits;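 active = mean inhibition over three repeats above a set limit taken from the earlier primary screen, cut at about 38% in these data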;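 note: 100% = cells given the luciferase reporter alone without the COUP-TF2 vector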
* marks the source's active call; other numbers are inactive results; i = inactive; ? = inconclusive; / = no result shown; [ ] = remark or other dose. The list is not random: actives were taken first. Their share in the collection is about 2.1%.

SMILES	GalR3 antag	HIV Env fusion	NR2F2 inh	Gli-Sufu antag	aDG glyco act	VP16 Luc counter	COUP-TFII conf
Cc1nn(C)c(C)c1CNC(=O)c1cnn2c1NC(c1ccccc1)CC2C(F)(F)F (configuration not stated)	-8	3	-13	4	0	/	/
C[C@H](CO)N1C[C@H](C)[C@H](CN(C)C(=O)C2CCC2)Oc2ncc(-c3ccccc3F)cc2C1=O	/	14[16.7 µM]	/	/	/	/	/
CC(C)NC(=O)Nc1ccc2c(c1)C(=O)N([C@H](C)CO)C[C@@H](C)[C@@H](CN(C)Cc1ccc(C(F)(F)F)cc1)OCCCC[C@@H](C)O2	/	35[16.7 µM]	/	/	/	/	/
O=C(C[C@@H]1C[C@@H]2c3cc(NC(=O)Nc4ccc(C(F)(F)F)cc4)ccc3O[C@@H]2[C@H](CO)O1)NCC1CC1	/	9[16.7 µM]	/	/	/	/	/
CCc1ccc(NC(=O)c2ccc(F)c(S(=O)(=O)NCC3COc4ccccc4O3)c2)cc1 (configuration not stated)	-3	36	38*	0	4	-4	13
CC(C)c1ccc(-n2c(-c3ccccc3)c[n+]3c2CCc2ccccc2-3)cc1	-2	49	89*	85*	4	28*	87*
Cc1ccc(-c2nnc(SCC(=O)Nc3ccccc3F)o2)cc1	4	66*	64*	-34	0	24*	40*
O=C(C[C@H]1C[C@H]2c3cc(NC(=O)Nc4ccccc4F)ccc3O[C@H]2[C@@H](CO)O1)NC1CCCC1	/	0[16.7 µM]	/	/	/	/	/
CCc1ccc(NC(=O)C2CCN(S(=O)(=O)c3ccc4c(c3)NC(=O)C(C)S4)CC2)cc1 (configuration not stated)	-9	9	58*	26	1	8	40*
COc1ccc(-n2c(-c3ccc(Br)cc3)c[n+]3c2CCc2ccccc2-3)cc1	-6	9	38*	86*	0	21*	31
C/C=C/c1ccc2c(c1)O[C@H](CN(C)C(=O)c1ccccc1F)[C@@H](C)CN([C@@H](C)CO)S2(=O)=O	/	-2[16.7 µM]	/	/	/	/	/
COC(=O)c1cnc(Oc2ccc(NC(=O)NC(=O)c3c(F)cccc3F)cc2)cc1C(F)(F)F	-4	18	-5	0	0	/	/
COC(=O)c1c(C)n(-c2ccc(OC)cc2)c2ccc(O)cc12	-7	/	39*	-10	0	-7	8
Cc1ccccc1OCC1CNC(=O)O1 (configuration not stated)	-3	5	9	-2	0	/	/
CC(C)NC(=O)N(C)C[C@@H]1Oc2cc(-c3ccncc3)ccc2S(=O)(=O)N([C@@H](C)CO)C[C@H]1C	/	-33[16.7 µM]	/	/	/	/	/
Cc1ccc2nc(-c3ccccc3)cn2c1	-5	/	53*	18	0	-5	21
Cn1c(SCC(=O)NCCc2ccccc2)ncc(C(=O)Nc2ccccc2)c1=O	-4	-7	54*	8	1	4	1
NCCCCCc1nnc(SCc2ccccc2Cl)o1	-4	?	55*	21	0	42*	31
CS(=O)(=O)N1CCCCC1c1cc(C(=O)Nc2cccc3c2CCCC3)no1 (configuration not stated)	-4	-12	5	/	0	/	/
COc1ccc(CNC(=O)C[C@H]2CC[C@@H]3[C@@H](COc4ccc(NC(=O)C5CC5)cc4C(=O)N3C)O2)cc1	/	0[16.7 µM]	/	/	/	/	/
CCCC(=O)NC(c1ccc(C(C)C)cc1)c1ccc2cccnc2c1O (configuration not stated)	-14	-276	-4	/	0	/	/
CCN(CC(=O)Nc1ccc(NC(C)=O)cc1)C(=O)c1ccc(COc2ccc(C(C)(C)C)cc2)cc1	-7	11	51*	-1	2	-13	38*
CC(C)(C)c1ccc(C(=O)NCCN2CCOCC2)cc1	-1	3	4	-4	0	/	/
Clc1ccc(CSc2nnc(-c3ccc4c(c3)OCO4)o2)cc1	2	/	0	0	0	/	/
C/C=C1\COC(C(=O)NCc2ccncc2)(C(F)(F)F)C=C1C=C1CCCCC1 (configuration not stated)	-6	4	-1	3	0	/	/
SMILES	GalR3 antag	HIV Env fusion	NR2F2 inh	Gli-Sufu antag	aDG glyco act	VP16 Luc counter	COUP-TFII conf
C[C@H]1CN([C@@H](C)CO)S(=O)(=O)c2ccc(C#CC3CC3)cc2O[C@H]1CN(C)C(=O)CN(C)C	/	3[16.7 µM]	/	/	/	/	/
COc1ccc2[nH]c(=O)c(CNc3cc(C)ccc3C)cc2c1	2	-3	-7	-2	0	/	/
CS(=O)(=O)Nc1ccc(N2CCN(c3ccc(C(F)(F)F)cn3)CC2)nc1	-4	8	43*	23	1	-3	11
On1ccccc1=S	-1	-22	66*	74*	0	87*	46*
Cc1ccc(S(=O)(=O)Nc2ccc3c(c2)C(=O)N([C@H](C)CO)C[C@@H](C)[C@@H](CN(C)C(=O)Cc2ccccc2)OCCCC[C@H](C)O3)cc1	/	-26[16.7 µM]	/	/	/	/	/
CCc1c(C)nc2ccc(Br)cc2c1SCCC#N	-1	38	38*	6	1	12	24
COc1ccc(NC(=O)N[C@@H]2CC[C@@H](CCNC(=O)CCN3CCCCC3)O[C@H]2CO)cc1	/	3[16.7 µM]	/	/	/	/	/
C[C@@H]1CN([C@H](C)CO)C(=O)Cc2cc(NC(=O)C3CC3)ccc2O[C@H]1CN(C)C(=O)NC1CCCCC1	/	-40[16.7 µM]	/	/	/	/	/
CCn1cc(S(=O)(=O)CC(=O)Nc2cc(C)on2)c2ccccc21	-8	-45	9	3	0	/	/
Cc1cccc(NC(=S)NNc2ncc(C(F)(F)F)cc2Cl)c1	0	/	32	3	0	/	/
Cc1ccccc1-c1ccc2c(c1)O[C@@H](CN(C)C(=O)Nc1ccc(C(F)(F)F)cc1)[C@@H](C)CN([C@@H](C)CO)S2(=O)=O	/	6[16.7 µM]	/	/	/	/	/
C[C@@H]1CN([C@@H](C)CO)C(=O)c2cc(C#CC3(O)CCCC3)cnc2O[C@@H]1CN(C)C(=O)Cc1cccnc1	/	15[16.7 µM]	/	/	/	/	/
O[C@@H]1[C@@H](O)C=C2CCN3Cc4cc5c(cc4[C@H]1C23)OCO5 (some centres not stated)	/	/	56*	69*	0	3	26
COc1cccc(NC(=O)C2CCN(S(=O)(=O)c3ccc(N4CCCC4=O)cc3)CC2)c1	-6	10	18	/	0	/	/
COc1ccc(C2CCC3(CCC(=O)N3CCOC(=O)NCc3ccc(Cl)cc3)CC2)cc1 (configuration not stated)	/	/	40*	/	/	2	16
CN(CC(=O)Nc1cccc(S(=O)(=O)N2CCCC2)c1)CC(=O)Nc1ccc(Cl)c(C(F)(F)F)c1	-2	6	42*	28	0	3	11
COc1ccc(NC(=O)Nc2ccc3c(c2)C(=O)N([C@@H](C)CO)C[C@H](C)[C@H](CN(C)C(=O)Nc2ccc(OC)cc2)OCCCC[C@H](C)O3)cc1	/	-6[16.7 µM]	/	/	/	/	/
Cc1cccc(NS(=O)(=O)c2ccc(NC(=O)N3CCCCC3)cc2)c1	2	26	48*	13	1	2	16
NC(=S)NN=C1c2cc(OCCN3CCOCC3)ccc2-c2ccc(OCCN3CCOCC3)cc21	-10	17	68*	8	0	10	80*
COCCN=c1scc(-c2ccc3c(c2)NC(=O)CO3)n1/N=C(\C)c1ccc(O)cc1	9	-9	38*	-5	0	-8	0
CCN(CC)S(=O)(=O)c1ccc(/C=C/C(=O)Nc2ccc(F)c(F)c2F)cc1	-2	?	63*	5	0	-18	47*

Screening results as filed in PubChem BioAssay.
